Source: PubChem BioAssay (NCI)
About 83,000 compounds went through this panel and 20% of them were active in at least one assay; those are over-represented in the sample as a whole.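 Negative percent growth values reflect cell death: -40 means 40% of the cells present at the start died, and -100 means all died.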 Values without a mark were called inactive. Activity calls are given as the source filed them. The calls were made as follows: active = growth percent below 10; inactive = the rest.

Legend:
Assay in all cases: NCI-60 one-dose screen, 48 h (100 = growth as untreated, 0 = no growth, -100 = all killed)
[1] = test system: HCT-15 colon; conditions: 10 µM unless noted
[2] = test system: SNB-75 CNS; conditions: 10 µM unless noted
[3] = test system: SNB-19 CNS; conditions: 10 µM unless noted
[4] = test system: U251 CNS; conditions: 10 µM unless noted
[5] = test system: PC-3 prostate; conditions: 10 µM unless noted
[6] = test system: UACC-62 melanoma; conditions: 10 µM unless noted
[7] = test system: LOX IMVI melanoma; conditions: 10 µM unless noted
[8] = test system: SK-MEL-28 melanoma; conditions: 10 µM unless noted
[9] = test system: SK-MEL-2 melanoma; conditions: 10 µM unless noted
[10] = test system: EKVX NSCLC; conditions: 10 µM unless noted
[11] = test system: SN12C renal; conditions: 10 µM unless noted
[12] = test system: UO-31 renal; conditions: 10 µM unless noted
[13] = test system: TK-10 renal; conditions: 10 µM unless noted
[14] = test system: ACHN renal; conditions: 10 µM unless noted
[15] = test system: CAKI-1 renal; conditions: 10 µM unless noted
[16] = test system: A498 renal; conditions: 10 µM
[17] = test system: HL-60(TB) leukemia; conditions: 10 µM unless noted
[18] = test system: CCRF-CEM leukemia; conditions: 10 µM unless noted
[19] = test system: SK-MEL-5 melanoma; conditions: 10 µM unless noted

O=C(CC1(O)C(=O)Nc2ccccc21)c1ccc(C(=O)NCC2CCC3(CC2)OOC2(CCCCC2)OO3)cc1 (stereo not given)
growth [1]: 79.9%
growth [2]: 82.1%
growth [3]: 86.4%
growth [4]: 63.6%
growth [5]: 50.8%
growth [6]: 63.4%
growth [7]: 57.3%
growth [8]: 86.4%
growth [9]: 70.7%
growth [10]: 58.3%
growth [11]: 74.4%
growth [12]: -77.2% (active)
growth [13]: 104%
growth [14]: 60.1%
growth [15]: 39.5%
growth [16]: 93.7%
growth [17]: 31.7%
growth [18]: 7.85% (active)

O=P(Oc1ccc(Cl)cc1)(N1CC1)N1CC1
growth [1]: 88.7%
growth [2]: 74.2%
growth [3]: 91%
growth [4]: 82.6%
growth [5]: 76.1%
growth [19]: 86.2%
growth [6]: 58%
growth [7]: 83.1%
growth [8]: 98.3%
growth [9]: 102%
growth [10]: 101%
growth [12]: 61.1%
growth [13]: 104%
growth [14]: 25%
growth [15]: 5.92% (active)
growth [16]: 97.4%
growth [17]: 96%
growth [18]: 82.5%

CC(=O)[C@H]1CC[C@H]2[C@@H]3CC[C@H]4C[C@H](N)CC[C@]4(C)[C@H]3CC[C@]12C
growth [1]: 64.5%
growth [2]: 49.5%
growth [4]: 69.2%
growth [5]: 62.1%
growth [6]: 80.9%
growth [7]: 69.4%
growth [8]: 86.2%
growth [9]: 89.8%
growth [12]: 63.1%
growth [13]: 82.6%
growth [14]: 82.9%
growth [16]: 78.6%
growth [17]: 63.4%
growth [18]: 102%

COC(=O)CC[C@H](Cc1ccccc1)NC(=O)c1csc([C@@H](C[C@H](C(C)C)N(C)C(=O)[C@@H](NC(=O)[C@H]2CCCCN2C)C(C)C)OC(C)=O)n1
growth [1]: 57.6%
growth [2]: 34.3%
growth [3]: 44.2%
growth [4]: 12.5%
growth [5]: 39.8%
growth [19]: -13.4% (active)
growth [6]: 34.4%
growth [7]: 29.3%
growth [8]: 77.3%
growth [9]: 54.1%
growth [10]: 44.1%
growth [11]: 43.8%
growth [12]: 49.7%
growth [13]: 42.5%
growth [14]: 23.9%
growth [16]: 5.63% (active)
growth [17]: 4.63% (active)
growth [18]: 19.8%

CCOP(=O)(Nc1ccc2c(c1)/C(=N/NC(N)=S)c1ccccc1-2)OCC
growth [1]: 96.5%
growth [2]: 80.6%
growth [3]: 94.5%
growth [4]: 94.8%
growth [5]: 94.4%
growth [19]: 84.4%
growth [6]: 77.7%
growth [7]: 88.9%
growth [8]: 116%
growth [9]: 110%
growth [10]: 92.9%
growth [11]: 81.9%
growth [12]: 91.8%
growth [13]: 104%
growth [14]: 89.9%
growth [16]: 96.3%
growth [18]: 85.6%

CC[S][Hg][Cl]
growth [1]: 104%
growth [2]: 93.6%
growth [3]: 106%
growth [4]: 99.6%
growth [5]: 103%
growth [19]: 106%
growth [6]: 103%
growth [7]: 88.1%
growth [8]: 111%
growth [9]: 105%
growth [12]: 87.9%
growth [13]: 115%
growth [14]: 101%
growth [15]: 89.7%
growth [16]: 115%
growth [17]: 113%
growth [18]: 93.4%

COc1cc(C=Nc2cccc(Br)c2)ccc1N(CCCl)CCCl
growth [1]: 82.4%
growth [2]: 69.1%
growth [3]: 91.9%
growth [4]: 73%
growth [5]: 68.4%
growth [19]: 86%
growth [6]: 76.1%
growth [7]: 68.7%
growth [8]: 116%
growth [9]: 91.2%
growth [10]: 120%
growth [11]: 84.5%
growth [12]: 69.1%
growth [13]: 92.9%
growth [14]: 18.2%
growth [16]: 120%
growth [17]: 71.2%
growth [18]: 63.5%
